In ChEMBL document CHEMBL1201862, “PubChem BioAssay data set” (2004):
Where “and” joins values, the source holds several entries; their conditions need not be identical. Identical values can stand only once.

assay: Mycobacterium tuberculosis growth inhibition, dose response, 7H9 media, purified and synthesized compounds, set 8 (AID 588447); assay type: functional; call rule not given here

Compound | IC90
CC1CCCN(C(=O)c2ccc(CNc3c(N4CCCCC4)c(=O)c3=O)cc2)C1 (centres undefined) | > 100 µM (active)
CC1CC(C)CN(C(=O)c2ccc(CNc3c(N4CCCC4)c(=O)c3=O)cc2)C1 (centres undefined) | > 100 µM (active)
CC(C)OC(=O)CSc1ncnc2c1cnn2-c1ccccc1 | > 100 µM (active)
CC1CCCN(C(=O)C2CCC(CNc3c(N4CCCCC4)c(=O)c3=O)CC2)C1 (centres undefined) | > 100 µM (active)
CCOC(=O)CSc1ncnc2c1cnn2-c1ccccc1 | > 75.1 µM (active)
CC(=O)c1ccc(NC(=O)c2ccc(CNc3c(N4CCOCC4)c(=O)c3=O)cc2)cc1 | > 100 µM (active)
CC1CC(C)CN(C(=O)C2CCC(CNc3c(N4CCCCC4)c(=O)c3=O)CC2)C1 (centres undefined) | > 75 µM (active) and > 100 µM (active)
Cc1cccc(N2CCN(C(=O)c3ccc(CNc4c(N5CCC(C)CC5)c(=O)c4=O)cc3)CC2C)c1 (centres undefined) | > 76.5 µM (active)
COc1ccc(N2CCN(C(=O)c3ccc(CNc4c(N5CCOCC5)c(=O)c4=O)cc3)CC2)cc1 | > 100 µM (active)
O=C(c1ccc(CNc2c(N3CCCC3)c(=O)c2=O)cc1)N1CCc2ccccc2C1 | > 100 µM (active)
O=C(C1CCC(CNc2c(N3CCCCC3)c(=O)c2=O)CC1)N1CCCCC1 (centres undefined) | > 100 µM (active)
O=C(NCCc1ccc(Cl)cc1)C1CCC(CNc2c(N3CCCCC3)c(=O)c2=O)CC1 (centres undefined) | > 100 µM (active)
O=C(NCCc1ccc(Cl)cc1)c1ccc(CNc2c(N3CCOCC3)c(=O)c2=O)cc1 | > 100 µM (active)
CC1CCN(C(=O)c2ccc(CNc3c(N4CCCC4)c(=O)c3=O)cc2)CC1 | > 100 µM (active)
